According to PubChem BioAssay (NCATS):
Where “and” joins values, the source holds several entries; their conditions need not be identical. Identical values can stand only once. Results filed as inconclusive are left out. Entries that show only a call come without a potency. Calls of active or inactive are those of the source. Unless noted, calls come from the whole dose curve; as a rule, active = well fitted curve in the direction sought with a large enough effect; inconclusive = small, poorly fitted or top-dose-only effect, or another doubt; inactive = no such curve, though single readings can be large; an effect the other way counts as inactive or inconclusive.

Tests used:
[1] = Primary qHTS for small molecule stabilizers of the endoplasmic reticulum resident proteome: Secreted ER Calcium Modulated Protein (SERCaMP) assay (AID 1508630)
Summary of the method: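 GLuc-SERCaMP-expressing SH-SY5Y cells, pretreated 16 h with compound, are challenged with thapsigargin to empty ER calcium stores; after 4 h, coelenterazine is added directly to the medium and luminescence is imaged.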

[2] = target: Cytochrome P450 2D6 (Homo sapiens) (UniProt P10635); experiment: Cytochrome P450 family 2 subfamily D member 6 (CYP2D6) small molecule antagonists: luciferase biochemical (cell-free) qHTS assay (AID 1645840; active = well fitted curve in the direction sought with a large enough effect in the repeat runs; an effect the other way counts as inactive or inconclusive; note: nearly all actives have a fitted effect of over 55% in size; note: potency is the fitted concentration of half-maximal effect)
Summary of the method: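 P450-Glo luminescent screen: recombinant CYP2D6 enzyme–proluciferin substrate mix preincubated with compound 10 min at room temperature, then NADPH regeneration added for 1 h at room temperature. Detection reagent added for 20 min; luciferin light read as relative luminescence units.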

[3] = target: Cytochrome P450 2C9 (Homo sapiens) (UniProt P11712); experiment: Cytochrome P450 family 2 subfamily C member 9 (CYP2C9) small molecule antagonists: luciferase biochemical (cell-free) qHTS assay (AID 1645842; active = well fitted curve in the direction sought with a large enough effect in the repeat runs; an effect the other way counts as inactive or inconclusive; note: nearly all actives have a fitted effect of over 55% in size; note: potency is the fitted concentration of half-maximal effect)
Summary of the method: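 Luminescence, after 20 min with luciferin detection reagent, reflected CYP2C9 turnover during a 1 h NADPH-driven reaction at 37C. Enzyme-substrate mix contained 0.4% bovine serum albumin and was preincubated with compound 10 min at room temperature.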

[4] = target: N-terminal Xaa-Pro-Lys N-methyltransferase 1 (Homo sapiens) (UniProt Q9BV86); experiment: Confirmatory qHTS for Inhibitors of N-terminal methyltransferase 1 (NTMT1): MTaseGlo Assay (AID 1645874); note: nearly all actives have a fitted effect of over 65% in size; note: potency is the fitted concentration of half-maximal effect;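 for activity change, negative = inhibition: luminescence from SAH made as NTMT1 methylates SPKRIA peptide using SAM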
Summary of the method: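 Preincubation of NTMT1 (125 nM) plus SAM (100 uM) with test compounds lasted 15 min; methylation of 1 uM SPKRIA then proceeded 30 min in the dark at room temperature. Luciferase signal reported SAH produced.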

[5] = Primary qHTS for inhibitors of nuclear receptor binding SET domain protein 2 (NSD2) in an isogenic RCH-ACV NSD2 p.E1099K mutant (9B) (AID 1645876); note: nearly all actives have a fitted effect of over 70% in size; note: potency is the fitted concentration of half-maximal effect
[6] = Primary qHTS for inhibitors of nuclear receptor binding SET domain protein 2 (NSD2) in an RCH-ACV wild type WT cells (2C) (AID 1645877); note: nearly all actives have a fitted effect of over 70% in size; note: potency is the fitted concentration of half-maximal effect
[7] = target: Catechol O-methyltransferase (Homo sapiens) (UniProt P21964); experiment: Confirmatory Screen for Target Class Profiling of Small Molecule Inhibitors of Methyltransferases (AID 1745852; calls by dose curve; note: potency is the fitted concentration of half-maximal effect); details: MTase-Glo luminescence, SAH detection, recombinant enzyme; measured here: COMT max response; stronger effect = lower value
[8] = target: Guanidinoacetate N-methyltransferase (Homo sapiens) (UniProt Q14353); experiment: as above; details: MTase-Glo luminescence, SAH detection, recombinant enzyme; activity change, negative = inhibition: at 57.3 µM (top of the series)
[9] = target: Nicotinamide N-methyltransferase (Homo sapiens) (UniProt P40261); experiment: as above; details: MTase-Glo luminescence, SAH detection, recombinant enzyme; measured here: NNMT max response; stronger effect = lower value
[10] = target: Phenylethanolamine N-methyltransferase (Homo sapiens) (UniProt P11086); experiment: as above; details: MTase-Glo luminescence, SAH detection, recombinant enzyme; measured here: PNMT max response; stronger effect = lower value
[11] = target: Cytochrome P450 3A4 (Homo sapiens) (UniProt P08684); experiment: Cytochrome P450 family 3 subfamily A member 4 (CYP3A4) small molecule antagonists: luciferase qHTS assay (AID 1645841; active = well fitted curve in the direction sought with a large enough effect in the repeat runs; an effect the other way counts as inactive or inconclusive; note: nearly all actives have a fitted effect of over 45% in size)
Summary of the method: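 Luminescent CYP3A4 activity readout: compounds plus enzyme-substrate mix 10 min at room temperature, reaction started with NADPH regenerating system for 1 h, stopped with detection reagent, read after 20 min. Ketoconazole served as control.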

[12] = A High-Content qHTS Against Drug Library for the Identification of Small Molecules that Inhibit DYT1 Early Onset Primary Dystonia-Associated Cell Pathology (AID 1645839; calls by dose curve)
Summary of the method: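 In this high-content image screen, delE TorsinA mislocalization in inducible Flp-In 293 cells is scored as %pathology, with cell count serving as the counterscreen. Compound exposure lasts 48 h under tetracycline induction in reduced-serum medium.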

N-terminal Xaa-Pro-Lys N-methyltransferase 1 (Homo sapiens), sequence (Q9BV86 whole entry, looked up): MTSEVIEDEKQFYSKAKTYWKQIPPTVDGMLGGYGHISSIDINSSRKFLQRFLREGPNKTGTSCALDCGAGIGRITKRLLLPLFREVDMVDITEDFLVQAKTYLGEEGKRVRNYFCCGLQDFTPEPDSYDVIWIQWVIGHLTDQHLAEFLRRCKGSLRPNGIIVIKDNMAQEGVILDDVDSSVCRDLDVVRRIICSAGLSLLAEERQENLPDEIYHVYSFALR
Cytochrome P450 2D6 (Homo sapiens), sequence (P10635 whole entry, looked up): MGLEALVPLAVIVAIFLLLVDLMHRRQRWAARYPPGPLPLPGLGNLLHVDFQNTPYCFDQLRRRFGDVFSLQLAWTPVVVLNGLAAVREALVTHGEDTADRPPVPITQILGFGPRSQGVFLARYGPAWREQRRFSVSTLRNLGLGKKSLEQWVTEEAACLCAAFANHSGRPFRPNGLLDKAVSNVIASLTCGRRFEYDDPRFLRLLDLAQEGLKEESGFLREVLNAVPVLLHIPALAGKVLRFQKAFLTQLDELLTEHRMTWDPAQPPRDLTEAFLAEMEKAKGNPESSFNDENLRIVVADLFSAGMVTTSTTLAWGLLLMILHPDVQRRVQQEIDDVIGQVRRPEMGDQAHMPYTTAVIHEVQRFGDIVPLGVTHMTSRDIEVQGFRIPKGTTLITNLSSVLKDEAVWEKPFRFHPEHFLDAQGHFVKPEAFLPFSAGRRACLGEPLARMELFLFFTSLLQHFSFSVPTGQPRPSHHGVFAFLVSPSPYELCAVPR
Cytochrome P450 2C9 (Homo sapiens), sequence (P11712 whole entry, looked up): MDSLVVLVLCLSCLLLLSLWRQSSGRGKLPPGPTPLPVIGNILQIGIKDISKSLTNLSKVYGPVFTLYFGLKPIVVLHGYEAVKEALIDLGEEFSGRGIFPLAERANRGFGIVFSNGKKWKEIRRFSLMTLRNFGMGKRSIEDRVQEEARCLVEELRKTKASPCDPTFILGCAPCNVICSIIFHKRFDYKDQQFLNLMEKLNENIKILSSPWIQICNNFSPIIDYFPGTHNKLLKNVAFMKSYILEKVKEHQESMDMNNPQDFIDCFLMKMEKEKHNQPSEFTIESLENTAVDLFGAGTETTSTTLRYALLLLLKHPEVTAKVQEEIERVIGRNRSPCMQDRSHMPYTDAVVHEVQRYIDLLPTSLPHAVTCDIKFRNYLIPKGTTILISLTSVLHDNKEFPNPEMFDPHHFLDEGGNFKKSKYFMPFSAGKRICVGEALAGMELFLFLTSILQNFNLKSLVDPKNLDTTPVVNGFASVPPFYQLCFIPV
Cytochrome P450 3A4 (Homo sapiens), sequence (P08684 whole entry, looked up): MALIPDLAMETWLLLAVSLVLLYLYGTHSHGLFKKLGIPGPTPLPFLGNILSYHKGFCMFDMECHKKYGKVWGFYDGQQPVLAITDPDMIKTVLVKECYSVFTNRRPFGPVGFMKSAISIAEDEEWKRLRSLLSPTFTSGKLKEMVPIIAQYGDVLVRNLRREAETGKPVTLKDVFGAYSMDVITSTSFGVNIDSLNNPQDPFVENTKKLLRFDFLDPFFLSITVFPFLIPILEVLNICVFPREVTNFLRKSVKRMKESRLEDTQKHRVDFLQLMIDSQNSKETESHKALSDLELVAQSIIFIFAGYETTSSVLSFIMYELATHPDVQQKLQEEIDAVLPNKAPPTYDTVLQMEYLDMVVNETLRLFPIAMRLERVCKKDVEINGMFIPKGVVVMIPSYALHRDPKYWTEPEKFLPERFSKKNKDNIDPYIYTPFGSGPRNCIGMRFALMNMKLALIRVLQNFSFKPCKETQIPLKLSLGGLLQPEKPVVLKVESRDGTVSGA
Nicotinamide N-methyltransferase (Homo sapiens), sequence (P40261 whole entry, looked up): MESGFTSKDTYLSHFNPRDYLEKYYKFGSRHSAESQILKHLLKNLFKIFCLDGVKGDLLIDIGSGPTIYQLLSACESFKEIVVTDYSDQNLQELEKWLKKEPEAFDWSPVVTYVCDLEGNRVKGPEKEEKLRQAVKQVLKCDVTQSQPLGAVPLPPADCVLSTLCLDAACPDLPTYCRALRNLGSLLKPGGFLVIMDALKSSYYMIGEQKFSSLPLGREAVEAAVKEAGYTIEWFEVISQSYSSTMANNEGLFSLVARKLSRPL
Phenylethanolamine N-methyltransferase (Homo sapiens), sequence (P11086 whole entry, looked up): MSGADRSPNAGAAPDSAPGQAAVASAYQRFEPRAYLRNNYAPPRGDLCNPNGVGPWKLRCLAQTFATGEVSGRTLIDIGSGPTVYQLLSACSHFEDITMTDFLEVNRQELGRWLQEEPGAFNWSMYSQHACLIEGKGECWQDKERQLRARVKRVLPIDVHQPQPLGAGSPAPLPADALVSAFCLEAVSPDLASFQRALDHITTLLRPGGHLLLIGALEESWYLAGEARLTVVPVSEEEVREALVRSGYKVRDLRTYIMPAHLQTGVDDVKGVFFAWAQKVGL
Catechol O-methyltransferase (Homo sapiens), sequence (P21964 whole entry, looked up): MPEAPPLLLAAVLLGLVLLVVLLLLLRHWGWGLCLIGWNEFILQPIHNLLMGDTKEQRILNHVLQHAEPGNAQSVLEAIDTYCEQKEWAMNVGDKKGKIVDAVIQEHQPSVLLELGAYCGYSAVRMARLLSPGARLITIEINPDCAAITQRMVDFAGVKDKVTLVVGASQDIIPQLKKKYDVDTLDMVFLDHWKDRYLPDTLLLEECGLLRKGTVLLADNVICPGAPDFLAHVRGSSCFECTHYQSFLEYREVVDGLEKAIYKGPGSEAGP

## CCN1CCC(n2cc(CNc3cc(Cl)c4ncc(C#N)c(Nc5ccc(F)c(Cl)c5)c4c3)nn2)CC1
[1]
  Potency: inactive
[2]
  Potency: 12 µM (active)
[3]
  Potency: 7.56 µM (active)
[4]
  Potency: 10 µM (active)
[5]
  Potency: 23500 nM (active)
[6]
  Potency: 18600 nM (active)
[7]
  activity: -89.7%
[8]
  Potency: 10.8 µM (active)
[9]
  activity: -81.6%
[10]
  activity: -91.4%

## CC1(C)OC2CC3C4CC(F)C5=CC(=O)C=CC5(C)C4C(O)CC3(C)[C@]2(C(=O)CO)O1 (some centres undefined)
[1]
  Potency: inactive

## COc1cc([C@H]2Oc3cc([C@H]4Oc5cc(O)cc(O)c5C(=O)[C@H]4O)ccc3O[C@H]2CO)ccc1O
[1]
  Potency: inactive

## CC(C)(C)c1[nH]cnc1C=c1[nH]c(=O)c(=Cc2ccccc2)[nH]c1=O
[1]
  Potency: inactive

## COC(=O)N1CCN(Cc2cccc(NC(=O)Nc3ccc(C)nc3)c2F)CC1
[1]
  Potency: inactive
[2]
  Potency: inactive

## O=C(c1ccc(F)c(F)c1Nc1ccc(I)cc1F)N1CC(O)([C@H]2CCCCN2)C1
[1]
  Potency: inactive
[2]
  Potency: 3.01 µM (active)
[3]
  Potency: inactive

## COc1cc2c(cc1OC)[C@@H]1Cc3ccc(OC)c(OC)c3CN1CC2
[1]
  Potency: inactive

## CC(C)N(CCCNC(=O)Nc1ccc(C(C)(C)C)cc1)C[C@H]1O[C@@H](n2cc(Br)c3c(N)ncnc32)[C@H](O)[C@H]1O
[1]
  Potency: inactive

## Cc1cnc(Nc2cccc(CN3CCOCC3)c2)nc1Nc1cccc(S(=O)(=O)NC(C)(C)C)c1
[1]
  Potency: inactive
[2]
  Potency: 15.1 µM (active)
[3]
  Potency: 5.35 µM (active)
[5]
  Potency: 515 nM (active)
[6]
  Potency: 515 nM (active)

## CCNC(=O)c1noc(-c2cc(C(C)C)c(O)cc2O)c1-c1ccc(CN2CCOCC2)cc1
[1]
  Potency: inactive
[2]
  Potency: 1.34 µM (active)
[3]
  Potency: 2.39 µM (active)
[4]
  Potency: inactive
[5]
  Potency: 18.3 nM (active) and 11.8 nM (active)
[6]
  Potency: 18.3 nM (active) and 13.2 nM (active)

## COc1ccc(-c2cc3nccn3c(Nc3ncccc3C(N)=O)n2)cc1OC
[1]
  Potency: inactive
[2]
  Potency: inactive
[3]
  Potency: 5.35 µM (active)
[5]
  Potency: 649 nM (active)

## CN1[C@H]2CC[C@H]1CC(OC(=O)c1c[nH]c3ccccc13)C2 (some centres undefined)
[1]
  Potency: inactive
[2]
  Potency: 12 µM (active)
[3]
  Potency: inactive

## Cc1cc(-c2ncc(CC(=O)Nc3ccc(-c4cnccn4)cn3)cc2C)ccn1
[1]
  Potency: inactive
[2]
  Potency: inactive
[3]
  Potency: inactive
[4]
  Potency: inactive

## CC[C@H](C)C(=O)O[C@H]1C[C@H](O)C=C2C=C[C@H](C)[C@H](CC[C@@H](O)C[C@@H](O)CC(=O)O)[C@H]21
[1]
  Potency: inactive
[2]
  Potency: inactive
[11]
  outcome: inactive
[3]
  Potency: inactive
[5]
  Potency: inactive
[6]
  Potency: inactive

## C[C@@H]1C[C@H]2[C@@H]3CCC4=CC(=O)C=C[C@]4(C)[C@@]3(F)[C@@H](O)C[C@]2(C)[C@@]1(O)C(=O)CO
[1]
  Potency: inactive
[12]
  outcome: inactive
[6]
  Potency: 33.2 nM (active)

## C[C@H](c1ccc(F)cc1CCCC(=O)O)N(c1cc(F)ccc1F)S(=O)(=O)c1ccc(Cl)cc1
[1]
  Potency: inactive
[2]
  Potency: 16.9 µM (active)
[3]
  Potency: 8.49 µM (active)
